Results filed as inconclusive are left out. The source made the active and inactive calls. Calls follow the shape of the dose curve; as a rule, active = well fitted inhibition curve with a large enough effect; inconclusive = small, poorly fitted or top-dose-only effect; inactive = flat fitted curve, though single readings scatter.
Key:
Experiment in all cases: qHTS profiling for inhibitors of Plasmodium falciparum proliferation (AID 504749); also: nearly all actives have a fitted effect of over 60% in size
Conditions in all cases: P. falciparum in erythrocytes, SYBR Green DNA, 72 h; series mostly up to 28.7 µM
7G8 = tested on: 7G8
In short: (§1)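 SYBR Green fluorescence (ex 485 nm, em 535 nm) reports parasite DNA after 72 h compound exposure of infected red cells at 0.3% parasitemia, 2.5% hematocrit; signal normalized to 0.29 uM artemisinin and vehicle wells.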

AA1029 = tested on: AA1029
In short: as §1

AS120 = tested on: AS120
In short: as §1

ATS189 = tested on: ATS189
In short: as §1

ATS95 = tested on: ATS95
In short: as §1

C2A = tested on: C2A
In short: as §1

CP185 = tested on: CP185
In short: as §1

CP191 = tested on: CP191
In short: as §1

CP192 = tested on: CP192
In short: as §1

CP194 = tested on: CP194
In short: as §1

CP201 = tested on: CP201
In short: as §1

CP203 = tested on: CP203
In short: as §1

CP211 = tested on: CP211
In short: as §1

CP215 = tested on: CP215
In short: as §1

CP217 = tested on: CP217
In short: as §1

CP237 = tested on: CP237
In short: as §1

CP238 = tested on: CP238
In short: as §1

CP247 = tested on: CP247
In short: as §1

CP250 = tested on: CP250
In short: as §1

CP252 = tested on: CP252
In short: as §1

Measured: Potency

O=C(O)/C=C/c1ccccc1
inactive: all assays above

CN1c2c(nc(N)[nH]c2=O)NCC1CNc1ccc(C(=O)NC(CCC(=O)O)C(=O)O)cc1 (stereo not given)
inactive: all assays above

FC(F)(F)COCC(F)(F)F
inactive: all assays above

NCC(O)CC(=O)O (stereo not given)
inactive: all assays above

CC12CCC(C[N+](C)(CCC[N+](C)(C)C)C1)C2(C)C (stereo not given)
inactive: all assays above

OCl
inactive: all assays above

CCOC(C)OCC
inactive: all assays above

C[Si](C)(C)O[Si](C)(C)C
inactive: all assays above

O=c1[nH]c(=O)n([C@H]2C[C@H](O)[C@@H](CO)O2)cc1/C=C/Br
inactive: all assays above

O=C(O)COc1ccc(CCNS(=O)(=O)c2ccccc2)s1
inactive: all assays above

S=C=Nc1ccc(N=C=S)cc1
inactive: all assays above

CCC(Cc1c(I)cc(I)c(O)c1I)C(=O)O (stereo not given)
inactive: all assays above

— PubChem BioAssay (NCATS)
